Potency and affinity values are given separately. Calls of active or inactive are those of the source.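 How the source made its calls: active means compounds with a falling luminescence curve whose half-maximal concentration is at most twice the top valid dose; inconclusive means flat fit between -70 and -30 percent, or poor fit; inactive means the rest.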
Assay: viability loss in MITF-independent A375 cells – cell-based, CellTiter-Glo luminescence, dry powder, set 2, counter-screen for MITF inhibitor project, dose response (AID 624489)
Conditions: A375 melanoma viability, CellTiter-Glo ATP luminescence, 24 h; series mostly up to 35 µM

SMILES | outcome
C=CCNC1=C(NC(=O)c2ccccc2)C(=O)c2ccccc2C1=O | inactive
C=CCNC1=C(NS(=O)(=O)c2cccs2)C(=O)c2ccccc2C1=O | inactive
COc1ccc(C2=C(NC(=O)c3ccc(OC)cc3-c3cccc(OC)c3)C(=O)c3ccccc3C2=O)cc1 | inactive
O=C1C(NS(=O)(=O)c2ccc(Br)cc2)=C(N2CCN(c3ccccc3)CC2)C(=O)c2ccccc21 | inactive
C=CCNC1=C(NCC=C)C(=O)c2ccccc2C1=O | inactive
